Experimental findings from ChEMBL document CHEMBL1961873, “Compounds: GSK PKIS; Assays: Nanosyn kinase panel” (2012) are described below.

Structures are written as SMILES.

Assay [1] deals with Protein kinase C gamma type (Homo sapiens) (UniProt P05129). The settings on record: at 1 µM.
Assay [2] concerns the target T1, Protein kinase C iota type (Homo sapiens) (UniProt P41743).
T1 sequence (whole entry): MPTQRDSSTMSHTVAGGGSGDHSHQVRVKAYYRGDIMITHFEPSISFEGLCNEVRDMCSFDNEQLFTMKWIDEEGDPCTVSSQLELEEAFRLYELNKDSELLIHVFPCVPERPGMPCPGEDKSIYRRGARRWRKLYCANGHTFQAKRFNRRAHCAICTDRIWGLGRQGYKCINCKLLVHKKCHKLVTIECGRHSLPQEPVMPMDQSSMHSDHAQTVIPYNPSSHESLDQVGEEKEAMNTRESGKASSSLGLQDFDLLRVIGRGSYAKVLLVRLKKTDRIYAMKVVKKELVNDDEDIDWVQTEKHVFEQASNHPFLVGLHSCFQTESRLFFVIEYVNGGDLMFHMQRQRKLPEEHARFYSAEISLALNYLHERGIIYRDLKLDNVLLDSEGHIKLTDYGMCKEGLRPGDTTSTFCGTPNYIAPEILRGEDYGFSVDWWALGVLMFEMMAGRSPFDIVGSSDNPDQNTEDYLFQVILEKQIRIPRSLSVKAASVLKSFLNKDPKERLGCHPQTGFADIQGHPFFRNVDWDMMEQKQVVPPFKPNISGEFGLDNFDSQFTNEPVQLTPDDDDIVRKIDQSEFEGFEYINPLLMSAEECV
The conditions noted are these: at 0.1 µM.

Assay [3] deals with T1, Protein kinase C iota type (Homo sapiens). The conditions noted are these: at 1 µM.
Assay [4] deals with Protein kinase C theta type (Homo sapiens) (UniProt Q04759). The settings on record: at 0.1 µM.
Assay [5] shares this target. The settings on record: at 1 µM.
Assay [6] has as its target Protein kinase C beta type (Homo sapiens) (UniProt P05771). The settings on record: at 0.1 µM.
Assay [7] has the same target. The settings on record: at 1 µM.
The target of assay [8] is T2, Serine/threonine-protein kinase D1 (Homo sapiens) (UniProt Q15139).
T2 sequence (whole entry): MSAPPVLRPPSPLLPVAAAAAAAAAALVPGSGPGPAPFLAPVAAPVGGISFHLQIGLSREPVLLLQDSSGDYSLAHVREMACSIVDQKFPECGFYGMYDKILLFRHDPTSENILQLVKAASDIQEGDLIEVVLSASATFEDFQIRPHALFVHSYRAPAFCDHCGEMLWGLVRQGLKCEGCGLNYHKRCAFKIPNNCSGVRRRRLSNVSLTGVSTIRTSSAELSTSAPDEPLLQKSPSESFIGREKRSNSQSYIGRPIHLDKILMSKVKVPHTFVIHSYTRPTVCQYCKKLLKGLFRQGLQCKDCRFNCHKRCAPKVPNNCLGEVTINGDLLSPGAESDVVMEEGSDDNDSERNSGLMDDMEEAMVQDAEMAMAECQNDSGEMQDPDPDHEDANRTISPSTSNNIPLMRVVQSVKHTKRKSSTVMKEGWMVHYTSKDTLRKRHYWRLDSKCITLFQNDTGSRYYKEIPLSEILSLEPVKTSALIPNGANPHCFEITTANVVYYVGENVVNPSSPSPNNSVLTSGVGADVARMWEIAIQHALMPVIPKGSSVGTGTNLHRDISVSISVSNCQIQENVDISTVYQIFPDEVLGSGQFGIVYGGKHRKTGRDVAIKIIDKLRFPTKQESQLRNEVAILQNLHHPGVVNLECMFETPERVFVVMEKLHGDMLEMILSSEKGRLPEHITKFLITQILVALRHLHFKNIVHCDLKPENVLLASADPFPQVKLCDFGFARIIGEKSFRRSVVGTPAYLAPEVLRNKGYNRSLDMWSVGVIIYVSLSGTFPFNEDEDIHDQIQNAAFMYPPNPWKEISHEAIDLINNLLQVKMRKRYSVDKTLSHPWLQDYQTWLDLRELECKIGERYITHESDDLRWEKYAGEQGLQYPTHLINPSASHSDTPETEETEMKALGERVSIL
The settings on record: at 0.1 µM.

Assay [9] addresses T2, Serine/threonine-protein kinase D1 (Homo sapiens). The settings on record: at 1 µM.
The target in assay [10] is T3, Serine/threonine-protein kinase D2 (Homo sapiens) (UniProt Q9BZL6).
T3 sequence (whole entry): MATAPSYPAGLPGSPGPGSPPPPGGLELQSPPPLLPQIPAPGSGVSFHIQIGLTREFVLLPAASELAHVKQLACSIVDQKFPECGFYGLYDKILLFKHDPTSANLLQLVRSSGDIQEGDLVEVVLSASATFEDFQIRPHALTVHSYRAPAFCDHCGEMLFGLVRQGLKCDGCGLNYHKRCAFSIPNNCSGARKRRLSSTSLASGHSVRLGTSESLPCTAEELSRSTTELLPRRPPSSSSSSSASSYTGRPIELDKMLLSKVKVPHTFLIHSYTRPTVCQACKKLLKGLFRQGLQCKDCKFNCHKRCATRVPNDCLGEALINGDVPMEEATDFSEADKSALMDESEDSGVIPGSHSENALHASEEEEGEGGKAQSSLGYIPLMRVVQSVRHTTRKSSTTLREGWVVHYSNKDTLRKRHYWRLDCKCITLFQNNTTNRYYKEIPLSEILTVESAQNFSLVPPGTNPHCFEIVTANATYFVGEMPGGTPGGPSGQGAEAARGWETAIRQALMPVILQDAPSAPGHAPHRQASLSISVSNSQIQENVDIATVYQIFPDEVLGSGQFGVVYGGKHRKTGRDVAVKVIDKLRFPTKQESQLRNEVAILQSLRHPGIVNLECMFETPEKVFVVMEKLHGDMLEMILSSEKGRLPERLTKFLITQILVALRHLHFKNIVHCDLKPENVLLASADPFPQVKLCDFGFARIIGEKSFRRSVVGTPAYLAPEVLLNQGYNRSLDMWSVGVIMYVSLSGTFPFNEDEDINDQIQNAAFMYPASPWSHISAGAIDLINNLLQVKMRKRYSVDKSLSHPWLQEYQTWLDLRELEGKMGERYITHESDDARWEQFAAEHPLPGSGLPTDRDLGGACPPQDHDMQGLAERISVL
The conditions noted are these: at 0.1 µM.

Assay [11] concerns the target T3, Serine/threonine-protein kinase D2 (Homo sapiens). The settings on record: at 1 µM.
Assay [12] deals with T4, Serine/threonine-protein kinase D3 (Homo sapiens) (UniProt O94806).
T4 sequence (whole entry): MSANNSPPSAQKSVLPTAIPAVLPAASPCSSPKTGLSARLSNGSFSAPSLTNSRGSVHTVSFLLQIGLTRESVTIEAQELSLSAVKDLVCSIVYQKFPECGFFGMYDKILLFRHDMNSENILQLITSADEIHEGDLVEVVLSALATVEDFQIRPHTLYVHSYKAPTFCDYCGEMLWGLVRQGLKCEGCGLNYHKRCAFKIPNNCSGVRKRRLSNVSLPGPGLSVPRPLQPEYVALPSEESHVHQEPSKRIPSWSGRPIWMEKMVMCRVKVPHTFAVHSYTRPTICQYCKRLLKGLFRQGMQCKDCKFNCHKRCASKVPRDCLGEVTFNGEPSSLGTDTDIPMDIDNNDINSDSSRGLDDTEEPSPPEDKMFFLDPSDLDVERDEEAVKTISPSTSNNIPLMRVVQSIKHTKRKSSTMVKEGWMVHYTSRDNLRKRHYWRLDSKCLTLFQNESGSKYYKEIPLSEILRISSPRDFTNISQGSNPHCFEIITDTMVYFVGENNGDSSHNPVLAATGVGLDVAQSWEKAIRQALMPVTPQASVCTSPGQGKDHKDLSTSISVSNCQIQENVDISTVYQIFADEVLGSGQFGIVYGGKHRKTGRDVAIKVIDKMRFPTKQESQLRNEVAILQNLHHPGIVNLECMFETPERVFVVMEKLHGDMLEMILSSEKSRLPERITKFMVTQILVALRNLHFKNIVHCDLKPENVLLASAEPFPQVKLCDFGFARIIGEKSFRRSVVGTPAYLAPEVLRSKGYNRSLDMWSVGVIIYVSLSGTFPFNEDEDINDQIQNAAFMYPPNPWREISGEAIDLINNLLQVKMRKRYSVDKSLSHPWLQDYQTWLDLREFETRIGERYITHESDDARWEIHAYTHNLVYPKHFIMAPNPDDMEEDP
The settings on record: at 0.1 µM.

Assay [13] concerns the target T4, Serine/threonine-protein kinase D3 (Homo sapiens). The conditions noted are these: at 1 µM.
For assay [14], the target named is T5, cGMP-dependent protein kinase 1 (Homo sapiens) (UniProt Q13976).
T5 sequence (whole entry): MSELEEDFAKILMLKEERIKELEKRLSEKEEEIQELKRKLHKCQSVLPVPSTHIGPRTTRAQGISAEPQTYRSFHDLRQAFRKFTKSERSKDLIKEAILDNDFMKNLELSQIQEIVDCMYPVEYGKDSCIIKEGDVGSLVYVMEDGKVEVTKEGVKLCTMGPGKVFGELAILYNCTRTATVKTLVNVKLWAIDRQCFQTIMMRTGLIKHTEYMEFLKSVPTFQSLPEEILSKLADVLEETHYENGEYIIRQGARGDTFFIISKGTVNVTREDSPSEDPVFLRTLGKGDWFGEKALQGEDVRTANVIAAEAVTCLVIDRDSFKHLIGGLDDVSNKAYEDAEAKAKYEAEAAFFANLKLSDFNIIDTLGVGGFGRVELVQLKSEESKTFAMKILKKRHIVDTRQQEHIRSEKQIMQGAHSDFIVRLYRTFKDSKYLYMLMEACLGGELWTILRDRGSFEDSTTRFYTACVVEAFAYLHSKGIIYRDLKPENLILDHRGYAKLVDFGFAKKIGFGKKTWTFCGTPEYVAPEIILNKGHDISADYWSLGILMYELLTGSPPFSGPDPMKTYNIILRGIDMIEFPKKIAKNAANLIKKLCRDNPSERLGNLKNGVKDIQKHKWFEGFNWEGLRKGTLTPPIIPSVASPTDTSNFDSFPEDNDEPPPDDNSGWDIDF
The conditions noted are these: at 0.1 µM.

In assay [15] the target is T5, cGMP-dependent protein kinase 1 (Homo sapiens). The conditions noted are these: at 1 µM.
The target of assay [16] is T6, cGMP-dependent protein kinase 2 (Homo sapiens) (UniProt Q13237).
T6 sequence (whole entry): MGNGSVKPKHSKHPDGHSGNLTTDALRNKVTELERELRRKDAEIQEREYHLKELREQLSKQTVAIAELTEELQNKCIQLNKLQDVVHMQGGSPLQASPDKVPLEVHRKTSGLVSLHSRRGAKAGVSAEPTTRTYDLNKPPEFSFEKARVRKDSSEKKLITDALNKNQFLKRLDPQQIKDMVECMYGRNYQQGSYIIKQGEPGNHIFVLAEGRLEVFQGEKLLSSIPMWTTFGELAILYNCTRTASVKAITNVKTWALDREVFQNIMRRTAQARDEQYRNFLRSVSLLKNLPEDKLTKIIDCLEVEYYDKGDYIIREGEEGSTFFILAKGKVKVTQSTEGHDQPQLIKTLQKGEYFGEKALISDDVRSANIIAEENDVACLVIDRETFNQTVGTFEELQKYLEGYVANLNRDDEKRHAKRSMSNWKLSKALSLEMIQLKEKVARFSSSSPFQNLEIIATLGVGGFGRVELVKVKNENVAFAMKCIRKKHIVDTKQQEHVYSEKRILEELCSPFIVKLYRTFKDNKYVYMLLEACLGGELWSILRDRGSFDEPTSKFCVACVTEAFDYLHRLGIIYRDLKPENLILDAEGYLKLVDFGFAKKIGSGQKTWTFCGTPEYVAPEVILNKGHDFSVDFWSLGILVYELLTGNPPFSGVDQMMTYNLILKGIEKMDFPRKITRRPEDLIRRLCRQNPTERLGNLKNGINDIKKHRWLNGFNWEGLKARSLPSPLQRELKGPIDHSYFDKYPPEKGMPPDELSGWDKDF
The conditions noted are these: at 0.1 µM.

Assay [17] addresses T6, cGMP-dependent protein kinase 2 (Homo sapiens). The settings on record: at 1 µM.
Assay [18] deals with T7, cAMP-dependent protein kinase catalytic subunit PRKX (Homo sapiens) (UniProt P51817).
T7 sequence (whole entry): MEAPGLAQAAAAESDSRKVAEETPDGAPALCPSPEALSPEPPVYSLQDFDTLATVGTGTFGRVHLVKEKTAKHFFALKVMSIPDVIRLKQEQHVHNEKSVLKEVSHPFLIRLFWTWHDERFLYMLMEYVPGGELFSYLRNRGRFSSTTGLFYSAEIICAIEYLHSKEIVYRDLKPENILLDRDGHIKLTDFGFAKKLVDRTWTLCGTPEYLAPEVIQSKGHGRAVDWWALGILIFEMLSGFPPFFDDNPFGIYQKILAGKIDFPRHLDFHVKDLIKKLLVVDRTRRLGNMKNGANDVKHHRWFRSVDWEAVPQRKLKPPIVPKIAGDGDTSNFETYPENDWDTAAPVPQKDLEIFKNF
The settings on record: at 0.1 µM.

The target in assay [19] is T7, cAMP-dependent protein kinase catalytic subunit PRKX (Homo sapiens). The settings on record: at 1 µM.
Assay [20] concerns the target Rho-associated protein kinase 1 (Homo sapiens) (UniProt Q13464). The settings on record: at 0.1 µM.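 Also: values are mean percent inhibition of ROCK1.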

Chain of Protein kinase C beta type (Homo sapiens) (P05771 2-671 limits assumed): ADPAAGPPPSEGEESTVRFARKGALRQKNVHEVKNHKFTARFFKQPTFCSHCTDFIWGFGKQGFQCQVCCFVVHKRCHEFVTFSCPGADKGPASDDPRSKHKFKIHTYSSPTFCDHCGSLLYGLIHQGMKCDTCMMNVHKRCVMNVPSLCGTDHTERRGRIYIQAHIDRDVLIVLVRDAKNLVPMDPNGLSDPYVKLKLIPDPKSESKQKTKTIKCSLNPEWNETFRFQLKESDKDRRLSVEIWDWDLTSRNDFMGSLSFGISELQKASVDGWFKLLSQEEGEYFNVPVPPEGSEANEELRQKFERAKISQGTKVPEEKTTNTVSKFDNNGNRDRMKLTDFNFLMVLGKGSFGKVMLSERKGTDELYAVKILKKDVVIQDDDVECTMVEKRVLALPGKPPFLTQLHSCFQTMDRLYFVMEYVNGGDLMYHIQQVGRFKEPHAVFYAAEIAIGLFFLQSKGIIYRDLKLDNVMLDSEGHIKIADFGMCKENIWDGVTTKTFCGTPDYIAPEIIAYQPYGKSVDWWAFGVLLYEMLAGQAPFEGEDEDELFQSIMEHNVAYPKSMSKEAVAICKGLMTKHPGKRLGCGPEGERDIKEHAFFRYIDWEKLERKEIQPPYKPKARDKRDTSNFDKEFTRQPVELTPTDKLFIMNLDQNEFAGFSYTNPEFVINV
Chain of Protein kinase C theta type (Homo sapiens) (Q04759 whole entry, looked up): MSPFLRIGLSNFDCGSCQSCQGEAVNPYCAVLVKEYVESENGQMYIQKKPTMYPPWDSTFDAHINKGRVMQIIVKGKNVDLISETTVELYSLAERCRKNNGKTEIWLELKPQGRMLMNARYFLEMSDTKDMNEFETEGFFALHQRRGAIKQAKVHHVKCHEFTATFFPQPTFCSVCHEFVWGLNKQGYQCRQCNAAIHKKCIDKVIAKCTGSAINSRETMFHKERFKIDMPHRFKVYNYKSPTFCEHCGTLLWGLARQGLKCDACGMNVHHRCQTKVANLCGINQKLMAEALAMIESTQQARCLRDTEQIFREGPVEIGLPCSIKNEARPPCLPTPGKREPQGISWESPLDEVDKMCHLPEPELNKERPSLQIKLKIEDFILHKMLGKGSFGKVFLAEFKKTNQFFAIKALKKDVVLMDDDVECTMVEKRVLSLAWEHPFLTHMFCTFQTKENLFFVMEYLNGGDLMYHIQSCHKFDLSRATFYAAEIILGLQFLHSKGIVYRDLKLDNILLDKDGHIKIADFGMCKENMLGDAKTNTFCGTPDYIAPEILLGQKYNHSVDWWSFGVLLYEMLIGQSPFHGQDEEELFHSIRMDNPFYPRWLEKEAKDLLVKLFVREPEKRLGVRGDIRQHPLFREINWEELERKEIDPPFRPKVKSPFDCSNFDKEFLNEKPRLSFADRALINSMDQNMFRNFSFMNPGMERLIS
Chain of Rho-associated protein kinase 1 (Homo sapiens) (Q13464 2-1354 limits assumed): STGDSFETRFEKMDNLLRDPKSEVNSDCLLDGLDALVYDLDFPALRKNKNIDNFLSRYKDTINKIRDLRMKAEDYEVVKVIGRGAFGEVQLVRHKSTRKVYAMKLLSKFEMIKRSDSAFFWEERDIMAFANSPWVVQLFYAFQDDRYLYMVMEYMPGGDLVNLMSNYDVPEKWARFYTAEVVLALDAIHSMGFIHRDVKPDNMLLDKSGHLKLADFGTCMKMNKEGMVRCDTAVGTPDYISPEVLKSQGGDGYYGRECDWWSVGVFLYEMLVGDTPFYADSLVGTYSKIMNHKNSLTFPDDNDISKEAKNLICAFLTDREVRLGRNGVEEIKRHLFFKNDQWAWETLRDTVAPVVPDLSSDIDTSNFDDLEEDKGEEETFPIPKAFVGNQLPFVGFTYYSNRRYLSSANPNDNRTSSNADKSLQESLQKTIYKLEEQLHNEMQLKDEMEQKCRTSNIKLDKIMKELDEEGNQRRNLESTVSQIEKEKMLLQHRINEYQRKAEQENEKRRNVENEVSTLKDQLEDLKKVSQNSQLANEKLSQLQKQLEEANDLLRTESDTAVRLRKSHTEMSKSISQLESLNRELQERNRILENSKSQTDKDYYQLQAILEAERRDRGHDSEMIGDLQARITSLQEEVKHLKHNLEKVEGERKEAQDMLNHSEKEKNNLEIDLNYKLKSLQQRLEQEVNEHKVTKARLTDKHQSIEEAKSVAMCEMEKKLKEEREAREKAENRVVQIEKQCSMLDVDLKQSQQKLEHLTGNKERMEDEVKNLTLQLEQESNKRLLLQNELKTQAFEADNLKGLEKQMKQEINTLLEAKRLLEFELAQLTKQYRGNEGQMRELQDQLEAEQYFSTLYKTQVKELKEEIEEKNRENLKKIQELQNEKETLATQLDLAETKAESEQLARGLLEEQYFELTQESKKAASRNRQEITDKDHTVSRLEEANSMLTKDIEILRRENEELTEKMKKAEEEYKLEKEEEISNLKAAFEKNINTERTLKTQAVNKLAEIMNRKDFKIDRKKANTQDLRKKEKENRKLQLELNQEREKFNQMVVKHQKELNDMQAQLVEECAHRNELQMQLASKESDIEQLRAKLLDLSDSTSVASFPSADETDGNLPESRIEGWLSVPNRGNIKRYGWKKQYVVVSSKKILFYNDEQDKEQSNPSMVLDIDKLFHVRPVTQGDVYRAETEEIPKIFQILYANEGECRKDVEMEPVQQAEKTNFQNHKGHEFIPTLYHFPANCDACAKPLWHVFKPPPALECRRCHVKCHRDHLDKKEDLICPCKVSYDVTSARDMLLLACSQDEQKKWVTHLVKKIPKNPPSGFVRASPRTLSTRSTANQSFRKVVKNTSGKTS

The inhibition is the change of the read-out against control, counted positive when it falls. Higher therefore signals strong suppression. Regarding `COc1cc(N2CCN(C(C)C)CC2)ccc1Nc1nc(Nc2ccc(F)cc2C(=O)NC[C@@H](O)CO)c2cc[nH]c2n1`, the inhibition in [1] amounted to 7.34%; in [2], 2.87%; in assay [3] it was 0.36%; in assay [4], 3.85%; in assay [5] it was 6.2%; in assay [6], 1.04%. The inhibition turned out to be 2.5% in assay [7]; 1.65% in assay [8]; 13.4% in [9]; 3.16% in assay [10]; 17.5% in [11]; 3.93% in assay [12]. Moreover, the inhibition in [13] amounted to 20.7%; in [14], 7.74%; in [15], 35.1%; in assay [16], 2.82%; in [17], 8.2%; in assay [18], 2.99%. Further, the values for the inhibition in assay [19] and in [20] were 6.02% and 1.24%, respectively.

For `O=C(Nc1n[nH]c2cc(-c3ccccc3)ccc12)C1CC1`, the inhibition in assay [1] was 1.52%; in assay [2], 2.86%; in assay [3], 3.51%; in assay [4] it was 2.7%; in assay [5] it was 1.97%; in [6], 1.8%. For the same compound, the inhibition came to 3.32% in [7]; 4.43% in [8]; 5.64% in [9]; 4.79% in assay [10]; 5.1% in assay [11]; 5.75% in assay [12]. The inhibition in assay [13] turned out to be 6.47%; in assay [14], 3.2%; in [15], 3.14%; in assay [16], 1.66%; in [17], 2.57%; in assay [18], 1.37%. In addition, the inhibition in assay [19] came out at 0.63%; in assay [20], 1.2%.
